# Source: the supplement of paper PMC8975748
# Counter-ions that a name gives are not always drawn.
# System: Saccharomyces cerevisiae BY4741 SeMeCo community
# Test: z-score of subpopulation abundance vs DMSO median, subpopulation auxotrophic for M; higher = larger share of this subpopulation than in DMSO controls
# Details: 10 µM; 24 h; SM minimal medium; subpopulation (auxotrophy): M
# Method: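 Fluorescent four-plasmid SeMeCo (self-establishing metabolically cooperating S. cerevisiae BY4741 community; plasmids pH-mRuby2, pL-mWasabi, pU-eCFP, pM-TagRFP657) was grown 24 h in minimal SM medium with each Selleck FDA-approved drug at 10 µM in 384-well plates. Cells were fixed and imaged by high-content confocal microscopy. For each auxotrophic subpopulation (and the prototroph), a z-score gives the deviation from the DMSO vehicle-control population median.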
row,SMILES,z-score of subpopulation abundance
1,O=C(C1CCCCC1)N1CC(=O)N2CCc3ccccc3C2C1 (stereo not given) [Praziquantel],0.19
2,N=C(N)NC(=O)c1nc(Cl)c(N)nc1N [Amiloride HCl dihydrate],3.23
3,O=C1[C@@H]2[C@H]3CC[C@H](C3)[C@@H]2C(=O)N1C[C@@H]1CCCC[C@H]1CN1CCN(c2nsc3ccccc23)CC1 [lurasidone],-0.62
4,c1ccc(C2CN3CCSC3=N2)cc1 (stereo not given) [Tetramisole HCl],-0.44
5,Nc1nc2c(ncn2COCCO)c(=O)[nH]1 [Aciclovir],-0.02
6,COc1ccc(CCN(C)CCCC(C#N)(c2ccc(OC)c(OC)c2)C(C)C)cc1OC (stereo not given) [Verapamil HCl],1.34
7,OC[C@H]1O[C@H](OCC2O[C@@H](O)[C@H](O)[C@@H](O)[C@@H]2O)[C@H](O)[C@@H](O)[C@H]1O (stereo not given in full) [Melibiose],0.28
8,COC(=O)C1=C(C)NC(C)=C(C(=O)OC(C)(C)CN(C)CCC(c2ccccc2)c2ccccc2)C1c1cccc([N+](=O)[O-])c1 (stereo not given) [Lercanidipine],0.27
9,COC(=O)C1=C(C)NC(C)=C(C(=O)OCCN(C)Cc2ccccc2)C1c1cccc([N+](=O)[O-])c1 (stereo not given) [Nicardipine HCl],1.01
10,CC[C@H]1OC(=O)C[C@@H](O)[C@H](C)[C@@H](O[C@@H]2O[C@H](C)[C@@H](O[C@H]3C[C@@](C)(O)[C@@H](O)[C@H](C)O3)[C@H](N(C)C)[C@H]2O)[C@@H](CC=O)C[C@@H](C)C(=O)/C=C/C(C)=C/[C@@H]1CO[C@@H]1O[C@H](C)[C@@H](O)[C@@H](OC)[C@H]1OC [Tylosin],-0.28
11,CC(=O)OCC(COC(C)=O)OC(C)=O [Triacetin],-0.16
12,CC1=CC[C@@](O)(C(C)C)CC1 [Terpinen-4-ol],-1.02
13,CC(=O)N1CCN(c2ccc(OCC3COC(Cn4ccnc4)(c4ccc(Cl)cc4Cl)O3)cc2)CC1 (stereo not given) [Ketoconazole],-1.31
14,COc1cc(N)c(Cl)cc1C(=O)NC1CCN(CCCOc2ccc(F)cc2)CC1OC (stereo not given) [Cisapride],-1.29
15,O=C(Nc1cc(Cl)cc(Cl)c1O)c1c(O)c(Cl)cc(Cl)c1Cl [Oxyclozanide],-2.38
16,CCCN1C[C@H](C)[C@@H](O)[C@](C)(O)[C@@H](CC)OC(=O)[C@H](C)[C@@H](O[C@H]2C[C@@](C)(OC)[C@@H](O)[C@H](C)O2)[C@H](C)[C@@H](O[C@@H]2O[C@H](C)C[C@H](N(C)C)[C@H]2O)[C@](C)(O)C[C@H]1C [Gamithromycin],-0.59
17,COc1ccc(CC2c3cc(OC)c(OC)cc3CC[N+]2(C)CCC(=O)OCCCCCOC(=O)CC[N+]2(C)CCc3cc(OC)c(OC)cc3C2Cc2ccc(OC)c(OC)c2)cc1OC (stereo not given) [Atracurium Besylate],-0.87
18,Cc1ccc(-c2ncc(Cl)cc2-c2ccc(S(C)(=O)=O)cc2)cn1 [Etoricoxib],0.51
19,CN(C)CCCN1c2ccccc2CCc2ccc(Cl)cc21 [Clomipramine HCl],0.54
20,O=C1c2c(O)ccc(O)c2C(=O)c2c(NCCNCCO)ccc(NCCNCCO)c21 [Mitoxantrone 2HCl],-14

row,SMILES,z-score of subpopulation abundance
1,NC12CC3CC(CC(C3)C1)C2 [Amantadine HCl],0.52
2,C[C@@H]1O[C@@H]1P(=O)(O)O [Fosfomycin Disodium],-0.48
3,Cc1cc(NS(=O)(=O)c2ccc(N)cc2)nc(C)n1 [sulfaisodimidine],0.59
4,NC(=O)OCC(COC(N)=O)c1ccccc1 [Felbamate],-0.21
5,C=C1CCC2C(C)(CO)C(O)CCC2(C)C1CC=C1C=COC1=O (stereo not given) [Dehydroandrographolide],0.35
6,CCN(CC)CCOc1ccc2c(c1)C(=O)c1cc(OCCN(CC)CC)ccc1-2 [Tilorone dihydrochloride],-1.12
7,CNCCCC1c2ccccc2C=Cc2ccccc21 [Protriptyline hydrochloride],-0.4
8,O=C([O-])CC(O)(CC(=O)[O-])C(=O)[O-].O=C([O-])CC(O)(CC(=O)[O-])C(=O)[O-].[Bi+3].[K+].[K+].[K+].[K+].[K+] [Bismuth Subcitrate Potassium],-3.84
9,O=C(O)c1cc(O)c2c(c1)[C@H]([C@H]1c3cc(C(=O)O)cc(O)c3C(=O)c3c(O[C@@H]4O[C@H](CO)[C@@H](O)[C@H](O)[C@H]4O)cccc31)c1cccc(O[C@@H]3O[C@H](CO)[C@@H](O)[C@H](O)[C@H]3O)c1C2=O [Sennoside A],-1.76
10,NC[C@@H]1O[C@H](O[C@H]2[C@@H](O)[C@H](O[C@@H]3[C@@H](O)[C@H](N)C[C@H](N)[C@H]3O[C@H]3O[C@H](CO)[C@@H](O)[C@H](O)[C@H]3N)O[C@@H]2CO)[C@H](N)[C@@H](O)[C@@H]1O [Paromomycin Sulfate],1.04
11,C[C@H]1c2cccc(O)c2C(O)=C2C(=O)[C@]3(O)C(O)=C(C(N)=O)C(=O)[C@@H](N(C)C)[C@@H]3[C@@H](O)[C@@H]21 [Doxycycline monohydrate],-0.88
12,C#C[C@]1(O)CC[C@H]2[C@@H]3CCC4=CC(=O)CC[C@@H]4[C@H]3CC[C@@]21CC [Levonorgestrel],-0.18
13,CNCC[C@@H](Oc1ccccc1C)c1ccccc1 [Atomoxetine HCl],0.21
14,C[C@@H](c1nc(-c2ccc(C#N)cc2)cs1)[C@](O)(Cn1cncn1)c1cc(F)ccc1F [Isavuconazole],-1.83
15,O=C(c1ccccc1)c1ccc2n1CCC2C(=O)O (stereo not given) [Ketorolac tromethamine salt],0.27
16,O=c1ccn(C2CC(O)C(CO)O2)c(=O)[nH]1 (stereo not given) [2-deoxyuridine],0.17
17,CC(C)c1nc(N(C)S(C)(=O)=O)nc(-c2ccc(F)cc2)c1/C=C/[C@@H](O)C[C@@H](O)CC(=O)O [Rosuvastatin Calcium],-1.93
18,CC1(C)S[C@@H]2[C@H](NC(=O)[C@H](N)c3ccc(O)cc3)C(=O)N2[C@H]1C(=O)O [Amoxicillin Sodium],0.97
19,CC[C@H]1OC(=O)[C@H](C)[C@@H](O[C@H]2C[C@@](C)(OC)[C@@H](O)[C@H](C)O2)[C@H](C)[C@@H](O[C@@H]2O[C@H](C)C[C@H](N(C)C)[C@H]2O)[C@](C)(O)C[C@@H](C)C(=O)[C@H](C)[C@H]2OC(=O)O[C@@]21C [Erythromycin Cyclocarbonate],-0.28
20,Cc1ccc(Cl)c(Nc2ccccc2C(=O)O)c1Cl [Meclofenamate Sodium],0.25
